Reference: PubChem BioAssay AID2156 (Johns Hopkins Ion Channel Center, 2009)
The whole screen tested about 310,000 compounds, of which about 3,400 (1.1%) were called active. The full list was thinned out, with actives kept by preference. Unmarked numbers belong to inactive results.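 How the source made its calls: active means fluorescence ratio B-score at most minus 3 library SDs, with starting brightness B-score within 2 library SDs (cut at about -5.5 in these data); inactive means the rest, inconclusive results apart.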

Each compound was assayed against Potassium voltage-gated channel subfamily KQT member 2 (Rattus norvegicus) (UniProt O88943) (assay: rat KCNQ2 potassium channel inhibitors, primary screen, cell-based, CHO-K1, FluxOR thallium flux, B-score (AID 2156)). Conditions: 20 min, at 10 µM; active compounds read low.
Sequence of Potassium voltage-gated channel subfamily KQT member 2 (Rattus norvegicus) (O88943 whole entry, looked up): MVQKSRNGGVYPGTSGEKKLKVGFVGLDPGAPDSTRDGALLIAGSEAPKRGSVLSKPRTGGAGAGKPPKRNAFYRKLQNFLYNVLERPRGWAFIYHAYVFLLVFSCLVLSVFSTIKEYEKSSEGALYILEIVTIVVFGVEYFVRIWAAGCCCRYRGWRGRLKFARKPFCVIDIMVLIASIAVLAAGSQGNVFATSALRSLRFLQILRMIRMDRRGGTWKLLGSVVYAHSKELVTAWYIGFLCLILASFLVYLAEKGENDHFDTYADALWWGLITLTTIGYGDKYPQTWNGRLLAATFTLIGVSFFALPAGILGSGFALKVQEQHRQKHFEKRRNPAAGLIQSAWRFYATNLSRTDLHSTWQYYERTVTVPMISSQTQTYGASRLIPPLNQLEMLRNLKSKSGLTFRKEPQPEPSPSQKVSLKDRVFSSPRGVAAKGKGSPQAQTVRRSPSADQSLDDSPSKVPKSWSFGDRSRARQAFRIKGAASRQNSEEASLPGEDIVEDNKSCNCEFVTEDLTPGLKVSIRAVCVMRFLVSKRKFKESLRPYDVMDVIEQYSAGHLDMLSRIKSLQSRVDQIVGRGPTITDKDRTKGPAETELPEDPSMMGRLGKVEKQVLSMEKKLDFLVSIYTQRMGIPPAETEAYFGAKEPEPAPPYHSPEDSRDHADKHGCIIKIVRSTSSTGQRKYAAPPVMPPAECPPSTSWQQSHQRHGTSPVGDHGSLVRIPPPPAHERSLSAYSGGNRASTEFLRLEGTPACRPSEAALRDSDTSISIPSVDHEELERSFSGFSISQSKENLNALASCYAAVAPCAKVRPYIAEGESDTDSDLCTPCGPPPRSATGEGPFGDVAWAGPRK

Structure (SMILES)	B-score
Cc1cc(C(=O)Nc2ccccc2N2CCOCC2)c2ccccc2n1	-6.19 (active)
Cc1ccc2nnn(Cc3cccc(C(C)(C)C)c3O)c2c1	-2.09
Cc1cccc(-n2cc(CN3CCN(C(=O)c4ncn[nH]4)CC3)c(-c3cccc(F)c3)n2)c1	-8.35 (active)
Cc1cc(C)cc(NC(=O)COc2coc(CN3CCN(c4ccccc4)CC3)cc2=O)c1	inactive
Cc1onc(-c2ccccc2Cl)c1C(=O)OCC(=O)c1ccccc1	-1.85
Cn1c(=O)c2c(nc(SCC(=O)Nc3ccccc3N3CCCCC3)n2C)n(C)c1=O	-0.67
CCN1C(=O)/C(=c2\s/c(=C3\Sc4ccccc4N3C)c(=O)n2C)N(C)C1=S	inactive
Cc1cc(OCC(=O)Nc2c(C)n(C)n(-c3ccccc3)c2=O)ccc1[N+](=O)[O-]	-0.54
COc1ccccc1NS(=O)(=O)c1ccc(C(=O)N2CCN(c3ccccc3O)CC2)cc1	inactive
Cc1ccc(C(C)C)cc1OCCN1CCCC1	inactive
Cc1ccc(-c2nn(-c3ccccc3)cc2CN(Cc2ccccc2)C(=O)CCC(=O)O)o1	inactive
Cc1ccc(-c2nc3ccccc3[nH]2)cc1N	-0.17
CCN1CCN(c2ccc(S(=O)(=O)N3CCCCC3)cc2NC(=O)c2cccc(NC(C)=O)c2)CC1	inactive
CCOc1ccc2ccccc2c1/C=N/NC(=O)c1c(C)cc(C)[nH]c1=O	-2
CCOc1cc(N2CCOCC2)c(OCC)cc1NC(=O)COc1cccc(Cl)c1	inactive
Cc1ccc(C(=O)c2c(NC(=O)c3ccncc3)sc3c2CCCC3)cc1	-3.32
CN1CCN(S(=O)(=O)c2ccc(Nc3ccc(F)cc3)nc2)CC1	-0.21
CCOc1ncccc1C(=O)NNC(=O)c1cccc(S(=O)(=O)Nc2ccccc2OC)c1	inactive
COc1ccccc1-c1n[nH]c2c1[C@H](C)CC[C@H]2C(C)C	-10.1 (active)
O=C(COC(=O)c1ccccc1)Nc1ccccc1Sc1ccccc1	-0.64
Cc1cccc(N=C2SC(C)CN2C(=O)CN2C(=O)NC3(CCCC3)C2=O)c1 (configuration not stated)	-1.04
O=C(Cc1cccc2ccccc12)NCCC1=CCCCC1	-0.18
COc1cccc(N2CC(NS(=O)(=O)c3cccs3)CC2=O)c1 (configuration not stated)	inactive

Structure (SMILES)	B-score
O=C(NCc1ccccc1)C(c1ccccc1)N(C(=O)c1csnn1)c1ccc(F)cc1 (configuration not stated)	-1.89
COCCNC(=O)COc1ccccc1C	-1.11
O=C(Nc1cccc(F)c1)NC1CCCCCCC1	-1.17
FC(F)(F)c1cccc(-c2cc3ccccc3nc2N2CCCC2)c1	-6.95 (active)
Cc1cc(CNC(=O)c2cccc([N+](=O)[O-])c2)c2ccccc2n1	inactive
COc1ccc(C)cc1NC(=O)Nc1ccccc1SC	inactive
COc1ccccc1NC(=O)CSc1nnc(C)n1CC1CCCO1 (configuration not stated)	inactive
CCC/C=C(\CCC)C(NC(=O)Cc1ccccc1)c1ccc(C(=O)OC)cc1 (configuration not stated)	-7.39 (active)
O=C(Nc1ccc(Cl)c(Cl)c1)N1CC=C(c2ccccc2)CC1	-8.43 (active)
O=C(COc1cccc(Cl)c1)NCc1ccccc1	inactive
CC(OC(=O)C1CC(=O)N(Cc2ccccc2)C1)C(=O)Nc1ccccc1[N+](=O)[O-] (configuration not stated)	inactive
O=C(Nc1nc(-c2ccco2)c(-c2ccco2)s1)c1ccco1	-3.35
C=CCn1c(C2CC(=O)N(c3ccc(C)cc3)C2)nc2ccccc21 (configuration not stated)	inactive
CCCCn1c(N)c(N(CC(C)C)C(=O)c2ccc(Br)o2)c(=O)[nH]c1=O	inactive
Cc1ccccc1C(=O)Nc1ccccc1NC(=O)c1ccccc1C	inactive
Clc1cccc(-c2nc3nc4ccccc4nc3n2Cc2ccco2)c1	-9.06 (active)
O=C(NCc1ccccc1)C1=C[C@@H](c2ccc(C(F)(F)F)cc2)C[C@@H](OCc2ccc(CO)cc2)O1	-7.51 (active)
CC1CCN(c2ccc(-c3ccc(NC(=O)c4ccco4)cc3)nn2)CC1	inactive
Cc1cccc(N(Cc2ccccc2)C(=O)c2cc(S(=O)(=O)N3CCOCC3)ccc2F)c1	inactive
C=CC(COCc1ccccc1)N(Cc1ccccc1)S(=O)(=O)c1ccccc1Br (configuration not stated)	-5.61 (active)
CC(C)CN(C(=O)Cn1c(=O)cnc2ccccc21)C1CCS(=O)(=O)C1 (configuration not stated)	-1.5
CCOC(=O)c1c(NC(=O)C(C)Sc2c[nH]c3ccccc23)sc2c1CCC2 (configuration not stated)	-4.14
CC(OC(=O)CNC(=O)c1cccc(F)c1)C(=O)NC1CCCCC1C (configuration not stated)	inactive

Structure (SMILES)	B-score
O=C(NN1CCOCC1)c1cccc(F)c1	inactive
Cc1nc2ccccc2c(-c2ccccc2)c1C(=O)c1ccccc1	-9.15 (active)
CC12CCC(=O)N1C(C(=O)Nc1ccc(F)c(F)c1F)CS2 (configuration not stated)	inactive
CCCn1c(C)cc(/C=C(\C#N)C(=O)OCC(=O)N(C)c2c(N)n(Cc3ccccc3)c(=O)[nH]c2=O)c1C	-0.77
O=C(Nc1ccccc1-c1ccccc1)c1ccccc1[N+](=O)[O-]	-3.5
COc1ccc(CNS(=O)(=O)c2cc3c4c(c2)CCN4C(=O)CC3)cc1	-1.56
O=C(Cc1ccc(S(=O)(=O)N2CCOCC2)s1)N1CCN(c2ccc(C(F)(F)F)cc2[N+](=O)[O-])CC1	inactive
O=C(COC(=O)c1cccc(Cl)c1)Nc1ccc2[nH]c(=O)[nH]c2c1	inactive
CN1/C(=C\C(=O)c2oc3ccccc3c2N)C(C)(C)c2ccccc21	-0.16
COc1cc(-c2n[nH]c(=S)n2Cc2ccccc2)cc(OC)c1OC	-0.07
Cc1cc(OCC(=O)N(C)c2c(N)n(Cc3ccccc3)c(=O)[nH]c2=O)c(C(C)C)cc1Cl	-0.02
CC1(c2nnc(Cc3ccccc3)o2)CC(c2ccccc2F)=NO1 (configuration not stated)	inactive
COC(=O)c1ccc(C(NC(=O)OCc2ccccc2)/C(F)=C/[C@@H](C)C(=O)O)cc1 (some centres not stated)	-1.01
COc1ccc(OCCCC(=O)OC(C)C(=O)Nc2ccccc2[N+](=O)[O-])cc1 (configuration not stated)	-0.14
O=C(CCNC(=O)c1ccc(Br)cc1)Nc1cccc(S(=O)(=O)N2CCCCC2)c1	-0.11
O=C(COC(=O)Cc1c[nH]c2ccccc12)NCCc1ccccc1	-0.71
C=CCn1c(SCC(=O)/C(C#N)=C(\C)N)nc2sc(C)c(C)c2c1=O	-7.77 (active)
Cc1ccc(CNC(=O)CN2CCN(Cc3ccc(Cl)cc3)C2=O)cc1	-0.18
O=C(Nc1cn(-c2ccccc2)nc1-c1ccccc1)c1ccccc1	-2.94
Cc1ccccc1NC(=O)Nc1ccccc1N1CCCCC1	inactive
CCc1ccc(-c2nn(-c3ccccc3)cc2CSC(=N)N)cc1	-12.4 (active)
CCC1(c2ccccc2)NC(=O)N(CC(=O)Nc2ccccc2C(=O)NC2CCCC2)C1=O (configuration not stated)	inactive
O=C(NCC1CCCO1)c1cc(-c2ccccc2)nc2ccccc12 (configuration not stated)	inactive

Structure (SMILES)	B-score
Cc1ccc(SCC(=O)c2cc(C)c(OC(=S)N(C)C)c(C)c2)cc1	-7.36 (active)
O=C(Nc1ccccc1Cl)/C(Cl)=C(\Cl)S(=O)c1ccccc1 (configuration not stated)	-9.85 (active)
Cc1cccc(-c2nc(Nc3ccc(O)cc3)c3ccccc3n2)c1	-3.05
CCc1ccccc1NC(=S)Nc1cc(OC)c(NC(=O)C(C)C)cc1OC	-0.92
CCOc1cc(C(C(=O)NCC2CCCO2)N(C(=O)Cn2nnc3ccccc32)c2cccc(OC)c2)ccc1O (configuration not stated)	inactive
COc1ccc(-c2csc3ncnc(N4CCN(S(=O)(=O)c5cccc(F)c5)CC4)c23)cc1	-2.13
CC1=C(C(=O)Nc2ccccc2)C(c2ccco2)C(C#N)=C(SCC(N)=O)N1 (configuration not stated)	inactive
CC(C)NC(=O)c1ccc(Cl)cc1Cl	inactive
O=C(/C=C/c1ccccc1)N/C(=C/c1ccccc1)C(=O)Nc1ccccc1O	-0.61
CC(=O)O[C@H]1CC[C@@]2(C)[C@@H](CC[C@@H]3[C@@H]2CC[C@]2(C)[C@@H](C(C)(C)O)C[C@@H]32)C1	inactive
O=C(N/N=C/c1cc(Br)c(O)c([N+](=O)[O-])c1)C(O)(c1ccccc1)c1ccccc1	inactive
COc1ccc(CCNc2nc(-c3cccc(NC(C)=O)c3)cs2)cc1OC	-0.02
Cc1ccc(NS(=O)(=O)c2ccc(C(=O)NCCCN3CCOCC3)cc2)cc1	-0.52
Cc1ccc(OCCNC(=O)CCNS(=O)(=O)c2ccc(Br)cc2)cc1	inactive
CCOC(=O)c1c(NC(=O)C2(C)Cc3ccccc3C(=O)O2)sc2c1CCCC2 (configuration not stated)	-5.8 (active)
Cc1ccccc1OCC(=O)NCC(=O)OCC(=O)c1ccc2ccccc2c1	-5.95 (active)
COc1ccccc1C(CNC(=O)c1cccc(NS(=O)(=O)c2ccc(Br)cc2)c1)N(C)C (configuration not stated)	-0.89
COc1ccccc1C(=O)NC(=O)COC(=O)C1CC1	inactive
CCCCn1c(N)c(N(CCOC)C(=O)c2cccc(S(=O)(=O)N(C)c3ccccc3)c2)c(=O)[nH]c1=O	-0.06
Cc1cc(C)c2[nH]c(=O)c(C(c3nnnn3Cc3ccc4c(c3)OCO4)N3CCCC3)cc2c1 (configuration not stated)	-6.38 (active)
c1ccc2c(CSCc3nc4ccccc4[nH]3)cccc2c1	-4.3
Cc1cc(C(=O)NNC(=O)c2cccc(S(=O)(=O)N3CCOCC3)c2)c2ccccc2n1	-0.22
CC1CCCCC1NC(=O)c1cc(=O)[nH]c2ccccc12 (configuration not stated)	-0.66
